Measured values as given in PubChem BioAssay.
For some of these results: Measured potencies and affinities stand elsewhere. Activity calls are given as the source filed them. Unless noted, no rule for the calls is given here.

How the values were obtained:
[1] = antimalarial activity against Dd2 strain (AID 2302;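 active = growth inhibition above 50% at the single 2 µM test dose, taken to imply half-maximal potency below 2 µM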;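 also: 0% = DMSO untreated growth and 100% = chloroquine plus artemisinin killed control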); details: P. falciparum Dd2 in RBCs, LDH growth readout, 72 h; at 2 µM; stronger effect = higher value
[2] = HepG2 cytotoxicity, primary screen, cytotoxicity control for P. falciparum antimalarial project, cell-based, ATP luminescence (AID 2303;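 active = inhibition above 50%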;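 also: 0% = DMSO wells and 100% = digitonin-killed cells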); details: HepG2 viability, 24-48 h, at 10 µM, stronger effect = higher value
[3] = biological target: L-lactate dehydrogenase (Plasmodium falciparum (isolate CDC / Honduras)) (UniProt Q27743); test: PfLDH activity inhibition – cell lysate, 3D7 strain, counter-screen for P. falciparum growth inhibition project (AID 2304);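 also: 0% = vehicle and 100% = reference inhibitor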; details: P. falciparum 3D7 crude extract, LDH APAD/NBT absorbance; at 2 µM; stronger effect = higher value
[4] = inhibition of 3D7 malaria parasite growth – strain 3D7 (AID 2306);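 also: 0% = DMSO wells and 100% = chloroquine plus artemisinin control wells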; details: P. falciparum 3D7 erythrocytic growth, LDH absorbance, 72 h; at 2 µM; stronger effect = higher value
[5] = biological target: Calcium-dependent protein kinase 1 (Plasmodium falciparum (isolate 3D7)) (UniProt P62344); test: PfCDPK1 kinase inhibitors, biochemical, TCAMS library (AID 1159585; cut-off not given, nearly all actives have IC50 up to about 0.98 µM;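 also: inhibitors leave more ATP so luminescence rises with inhibition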); details: recombinant PfCDPK1, Kinase-Glo ATP depletion luminescence
[6] = biological target: Plasmodium falciparum protein kinase 6 (PK6, PF3D7_1337100) (UniProt Q8IDW1); test: PfPK6 kinase inhibitors, biochemical, TCAMS library (AID 1159586); details: recombinant PfPK6, Kinase-Glo ATP depletion luminescence
[7] = biological target: Protein kinase 7 (PK7), Plasmodium falciparum 3D7 (PF3D7_0213400) (UniProt Q7YTF7); test: inhibition of Plasmodium PK7 catalytic activity – biochemical, TCAMS antimalarial set, Kinase-Glo luminescence (AID 1159587); details: recombinant PfPK7, Kinase-Glo ATP depletion luminescence
[8] = biological target: Calcium-dependent protein kinase 4 (Plasmodium falciparum (isolate 3D7)) (UniProt Q8IBS5); test: PfCDPK4 kinase inhibitors, biochemical, TCAMS library (AID 1159588; cut-off not given, nearly all actives have IC50 up to about 0.91 µM); details: recombinant PfCDPK4, Kinase-Glo ATP depletion luminescence
Chain of Calcium-dependent protein kinase 4 (Plasmodium falciparum (isolate 3D7)) (Q8IBS5 whole entry, looked up): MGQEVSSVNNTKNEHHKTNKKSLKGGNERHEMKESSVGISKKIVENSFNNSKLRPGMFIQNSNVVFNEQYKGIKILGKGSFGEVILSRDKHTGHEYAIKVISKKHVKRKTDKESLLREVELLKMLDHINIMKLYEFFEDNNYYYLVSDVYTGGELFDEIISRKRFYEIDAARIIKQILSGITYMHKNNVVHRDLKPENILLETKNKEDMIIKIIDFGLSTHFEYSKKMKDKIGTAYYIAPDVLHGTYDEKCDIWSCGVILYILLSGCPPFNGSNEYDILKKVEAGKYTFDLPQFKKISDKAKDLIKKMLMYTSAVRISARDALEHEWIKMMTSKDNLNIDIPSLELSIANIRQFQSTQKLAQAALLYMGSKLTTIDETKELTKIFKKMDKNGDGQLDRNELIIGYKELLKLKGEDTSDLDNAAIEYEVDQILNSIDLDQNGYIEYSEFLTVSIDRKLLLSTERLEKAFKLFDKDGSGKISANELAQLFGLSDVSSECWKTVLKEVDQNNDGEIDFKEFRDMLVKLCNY

Chain of Protein kinase 7 (PK7), Plasmodium falciparum 3D7 (PF3D7_0213400) (Q7YTF7 1-343): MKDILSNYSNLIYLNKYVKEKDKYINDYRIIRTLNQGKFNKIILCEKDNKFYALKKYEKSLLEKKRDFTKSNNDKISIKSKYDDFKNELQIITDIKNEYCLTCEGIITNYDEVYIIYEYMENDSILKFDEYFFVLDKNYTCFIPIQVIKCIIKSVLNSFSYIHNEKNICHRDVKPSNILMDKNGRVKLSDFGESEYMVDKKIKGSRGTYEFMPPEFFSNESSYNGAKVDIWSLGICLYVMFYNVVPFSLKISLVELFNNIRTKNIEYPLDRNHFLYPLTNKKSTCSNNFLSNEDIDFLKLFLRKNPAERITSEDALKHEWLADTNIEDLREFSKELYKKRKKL
Chain of Calcium-dependent protein kinase 1 (Plasmodium falciparum (isolate 3D7)) (P62344 whole entry, looked up): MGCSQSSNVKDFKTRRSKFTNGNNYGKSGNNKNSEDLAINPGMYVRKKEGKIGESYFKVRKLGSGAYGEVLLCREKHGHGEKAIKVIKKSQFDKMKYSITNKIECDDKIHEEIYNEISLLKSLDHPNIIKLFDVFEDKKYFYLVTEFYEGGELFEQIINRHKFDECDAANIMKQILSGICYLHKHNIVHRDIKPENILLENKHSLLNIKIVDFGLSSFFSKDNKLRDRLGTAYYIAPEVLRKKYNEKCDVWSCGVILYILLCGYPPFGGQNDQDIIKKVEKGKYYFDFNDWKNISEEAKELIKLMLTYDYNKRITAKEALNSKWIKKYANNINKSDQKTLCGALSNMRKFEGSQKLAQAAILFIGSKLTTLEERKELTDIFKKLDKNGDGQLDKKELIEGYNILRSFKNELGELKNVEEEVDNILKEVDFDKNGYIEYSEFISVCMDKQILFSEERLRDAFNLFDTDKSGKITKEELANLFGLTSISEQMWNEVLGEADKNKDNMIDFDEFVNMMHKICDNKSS
Chain of Plasmodium falciparum protein kinase 6 (PK6, PF3D7_1337100) (Q8IDW1 1-305): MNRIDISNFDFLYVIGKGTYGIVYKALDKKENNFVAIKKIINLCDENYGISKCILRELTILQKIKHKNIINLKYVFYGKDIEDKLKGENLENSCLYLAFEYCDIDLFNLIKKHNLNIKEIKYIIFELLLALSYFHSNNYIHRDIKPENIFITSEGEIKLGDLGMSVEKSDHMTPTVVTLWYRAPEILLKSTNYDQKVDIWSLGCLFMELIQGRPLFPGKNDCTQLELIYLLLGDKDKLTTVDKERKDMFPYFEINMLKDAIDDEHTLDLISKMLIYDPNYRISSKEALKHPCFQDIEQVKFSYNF
Chain of L-lactate dehydrogenase (Plasmodium falciparum (isolate CDC / Honduras)) (Q27743 whole entry, looked up): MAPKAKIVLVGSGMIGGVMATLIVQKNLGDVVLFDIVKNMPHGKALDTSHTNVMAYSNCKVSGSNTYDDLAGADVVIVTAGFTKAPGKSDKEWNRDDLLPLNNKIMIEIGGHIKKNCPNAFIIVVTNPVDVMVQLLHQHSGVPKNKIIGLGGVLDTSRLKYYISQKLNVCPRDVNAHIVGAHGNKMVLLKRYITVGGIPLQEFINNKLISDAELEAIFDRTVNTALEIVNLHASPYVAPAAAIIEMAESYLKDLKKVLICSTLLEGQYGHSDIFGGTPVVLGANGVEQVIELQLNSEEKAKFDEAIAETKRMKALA

O=C(Nc1ccc(Cl)cn1)c1sc2ccccc2c1O
active: growth inhibition [4] 99%
inactive: growth inhibition [1] 18% | inhibition [2] 2% | inhibition [3] -3% | outcome [5] | outcome [6] | outcome [7] | outcome [8]

CN(N=Cc1ccccc1)C(N)=NCCCC#Cc1cccc(CN2CCCC2)c1
inactive: growth inhibition [1] 3% | inhibition [2] 16% | inhibition [3] -2% | outcome [5] | outcome [6] | outcome [7] | outcome [8]
active: growth inhibition [4] 89%

CN(C(=O)C1(c2ccc(Cl)cc2)CC1)C1CCN(CCCCCNC(=O)/C=C/c2ccc(Cl)c(Cl)c2)CC1
inactive: growth inhibition [1] 0% | inhibition [3] -2% | outcome [5] | outcome [6] | outcome [7] | outcome [8]
active: inhibition [2] 91% | growth inhibition [4] 88%

c1ccc(CCNCc2ccc(-c3ccc(CNCc4ccc5c(c4)OCO5)cc3)nc2)cc1
active: growth inhibition [1] 67% | growth inhibition [4] 94%
inactive: inhibition [2] 24% | inhibition [3] 5% | outcome [5] | outcome [6] | outcome [7] | outcome [8]

N#CC(c1ccc(Cl)cc1)c1ccc2c(C(F)(F)F)cc(C(F)(F)F)nc2n1 (stereo not drawn)
inactive: inhibition [3] 1% | outcome [5] | outcome [6] | outcome [7] | outcome [8]
active: growth inhibition [1] 54% | inhibition [2] 68% | growth inhibition [4] 97%

O=C(Nc1ccc(N2CCN(Cc3cccc(F)c3)CC2)cc1)c1cccs1
active: growth inhibition [1] 92% | growth inhibition [4] 95%
inactive: inhibition [2] -5% | inhibition [3] -1% | outcome [5] | outcome [6] | outcome [7] | outcome [8]

CN(C)CCNc1ncnc2c1[nH]c1ccc(Cl)cc12
inactive: growth inhibition [1] 8% | inhibition [2] 7% | inhibition [3] 4% | outcome [5] | outcome [6] | outcome [7] | outcome [8]
active: growth inhibition [4] 100%

CC(C)CCOc1ccc(NC(=O)c2cccs2)cc1
active: growth inhibition [1] 95% | growth inhibition [4] 95%
inactive: inhibition [2] 11% | inhibition [3] -3% | outcome [5] | outcome [6] | outcome [7] | outcome [8]

O=C(NCC1CCN(Cc2ccc3c(c2)OCCO3)C1)c1cc(-c2ccccc2F)cs1 (stereo not drawn)
inactive: growth inhibition [1] -1% | inhibition [2] 18% | inhibition [3] 4% | outcome [5] | outcome [6] | outcome [7] | outcome [8]
active: growth inhibition [4] 95%

Cc1[nH]c(C)c(-c2ccc(-c3ccccc3Cl)nc2)c(=O)c1Cl
active: growth inhibition [1] 97% | growth inhibition [4] 98%
inactive: inhibition [2] -1% | inhibition [3] -5% | outcome [5] | outcome [6] | outcome [7] | outcome [8]

CC(=O)Nc1cccc(CN(Cc2ccc(-c3ccc(CNCc4cccnc4)cn3)cc2)C(=O)Cc2cccnc2)c1
active: growth inhibition [1] 65% | growth inhibition [4] 97%
inactive: inhibition [2] -3% | inhibition [3] -10% | outcome [5] | outcome [6] | outcome [7] | outcome [8]

CC1(C)N=C(N)N=C(N)N1OCCCOc1cc(Cl)ccc1Cl
active: growth inhibition [1] 96% | inhibition [2] 64% | growth inhibition [4] 96%
inactive: inhibition [3] -1% | outcome [5] | outcome [6] | outcome [7] | outcome [8]

COc1cc(CNC(=S)NN=C(C)c2ccccn2)cc(OC)c1OC
active: growth inhibition [1] 92% | growth inhibition [4] 99%
inactive: inhibition [2] 45% | inhibition [3] -4% | outcome [5] | outcome [6] | outcome [7] | outcome [8]

Cc1cc(N(C)C)nc(Nc2ccc(NC(=O)C(C)Oc3ccccc3)cc2)n1 (stereo not drawn)
inactive: growth inhibition [1] 30% | inhibition [2] 2% | inhibition [3] -1% | outcome [5] | outcome [6] | outcome [7] | outcome [8]
active: growth inhibition [4] 98%

CCNc1cc(C(=O)N[C@@H](Cc2ccccc2)[C@H](O)CNCCC(C)c2ccccc2)cc(N2CCCC2=O)c1 (stereo partly drawn)
active: growth inhibition [1] 95% | growth inhibition [4] 99%
inactive: inhibition [2] 0% | inhibition [3] 3% | outcome [5] | outcome [6] | outcome [7] | outcome [8]

CCCCc1ccc(Cc2cnc3nc(N)nc(N)c3c2C)cc1
inactive: growth inhibition [1] 5% | inhibition [3] 5% | outcome [5] | outcome [6] | outcome [7] | outcome [8]
active: inhibition [2] 64% | growth inhibition [4] 96%

COc1ccc2nc(-c3cc(-c4ccc(NC(=O)CN5CCOCC5)cc4)cnc3N)[nH]c2c1
inactive: inhibition [3] -4% | outcome [5] | outcome [6] | outcome [7] | outcome [8]
active: growth inhibition [1] 72% | inhibition [2] 52% | growth inhibition [4] 100%

COc1ccccc1OCCN(CC(O)COc1cccc2[nH]c3ccccc3c12)CC(O)COc1cccc2[nH]c3ccccc3c12 (stereo not drawn)
active: growth inhibition [1] 96% | growth inhibition [4] 97%
inactive: inhibition [2] 16% | inhibition [3] -8% | outcome [5] | outcome [6] | outcome [7] | outcome [8]

O=C(/C=C/c1ccc(I)cc1)NCCCCCN1CCC(c2c[nH]c3ccccc23)CC1
inactive: growth inhibition [1] 2% | inhibition [2] 43% | inhibition [3] -4% | outcome [5] | outcome [6] | outcome [7] | outcome [8]
active: growth inhibition [4] 95%

C(=NNc1cc(-c2ccccc2)nc2ccccc12)c1cccnc1
inactive: growth inhibition [1] 13% | inhibition [2] 23% | inhibition [3] -1% | outcome [5] | outcome [6] | outcome [7] | outcome [8]
active: growth inhibition [4] 87%

Cc1ccc(CCOCCCCCNCC(O)c2cc(Cl)c(N)c(Cl)c2)cc1 (stereo not drawn)
active: growth inhibition [1] 98% | growth inhibition [4] 99%
inactive: inhibition [2] 10% | inhibition [3] -1% | outcome [5] | outcome [6] | outcome [7] | outcome [8]

Cc1[nH]c(C)c(-c2ccc(OCc3ccc(OC(F)(F)F)cc3)nc2)c(=O)c1Cl
active: growth inhibition [1] 96% | growth inhibition [4] 98%
inactive: inhibition [2] 3% | inhibition [3] -3% | outcome [5] | outcome [6] | outcome [7] | outcome [8]

CNC(=O)COc1ccc(Nc2nnc(-c3ccc(C)c(S(=O)(=O)NCC4CCCO4)c3)c3ccccc23)cc1 (stereo not drawn)
inactive: inhibition [2] -8% | inhibition [3] 0% | outcome [5] | outcome [6] | outcome [7] | outcome [8]
active: growth inhibition [1] 68% | growth inhibition [4] 90%

CCN(CC)CCCC(C)Nc1c2cc(OC)ccc2nc2cc(Cl)c([N+](=O)[O-])cc12 (stereo not drawn)
inactive: inhibition [2] 12% | inhibition [3] 2% | outcome [5] | outcome [6] | outcome [7] | outcome [8]
active: growth inhibition [1] 89% | growth inhibition [4] 100%

CN(C)c1ccc2c(c1)Sc1cc(N(C)C)ccc1N2C(=O)c1cccc(C(=O)O)c1
active: growth inhibition [1] 73% | growth inhibition [4] 99%
inactive: inhibition [2] 8% | inhibition [3] -3% | outcome [5] | outcome [6] | outcome [7] | outcome [8]

CC(C)(C)OC(=O)NCc1ccc(Nc2nnc(-c3ccc(OCC(=O)NCc4cc(C(F)(F)F)cc(C(F)(F)F)c4)c([N+](=O)[O-])c3)o2)cc1
inactive: inhibition [2] 24% | inhibition [3] -1% | outcome [5] | outcome [6] | outcome [7] | outcome [8]
active: growth inhibition [1] 92% | growth inhibition [4] 97%

COc1ccc2ncc(F)c(CCN3C[C@H](CNCc4cc(F)c5c(c4)NC(=O)CO5)[C@H](O)C3)c2n1
inactive: growth inhibition [1] 23% | inhibition [2] 3% | inhibition [3] -7% | outcome [5] | outcome [6] | outcome [7] | outcome [8]
active: growth inhibition [4] 94%

Cc1nn(CC(C)C)c2sc(C(=O)Nc3nc(-c4ccccn4)cs3)cc12
active: growth inhibition [1] 67% | growth inhibition [4] 96%
inactive: inhibition [2] 29% | inhibition [3] 1% | outcome [5] | outcome [6] | outcome [7] | outcome [8]

CCc1cccc(-n2c(=O)c3cccnc3n2CC(=O)NCc2ccccc2Cl)c1
inactive: growth inhibition [1] 19% | inhibition [2] 25% | inhibition [3] -8% | outcome [5] | outcome [6] | outcome [7] | outcome [8]
active: growth inhibition [4] 98%

COc1ccc(CN2CCN(C(=O)c3cccs3)CC2)c(O)c1
active: growth inhibition [4] 97%
inactive: growth inhibition [1] 2% | inhibition [2] 7% | inhibition [3] 2% | outcome [5] | outcome [6] | outcome [7] | outcome [8]

Cc1ccccc1C(=O)Nc1cccc(-c2nc3ncccn3c2C)c1
active: growth inhibition [1] 94% | growth inhibition [4] 94%
inactive: inhibition [2] -5% | inhibition [3] 1% | outcome [5] | outcome [6] | outcome [7] | outcome [8]

O=C(Nc1ccc(-c2cccc(-c3nc4ccc(C(F)(F)F)cc4[nH]3)c2)cc1)Nc1ccc(F)c(F)c1F
active: growth inhibition [1] 85% | inhibition [2] 58% | growth inhibition [4] 99%
inactive: inhibition [3] 1% | outcome [5] | outcome [6] | outcome [7] | outcome [8]

CN(C(=O)Nc1ccc(F)cc1)C1CCN(CCCCCNC(=O)/C=C/c2ccc(Cl)c(Cl)c2)CC1
inactive: growth inhibition [1] -3% | inhibition [2] 38% | inhibition [3] -5% | outcome [5] | outcome [6] | outcome [7] | outcome [8]
active: growth inhibition [4] 89%

O=C(NCc1ccc(C(=O)N2CCC(N3CCCCC3)CC2)cc1)c1cc(-c2cccc(C(F)(F)F)c2)ccc1O
active: growth inhibition [1] 58% | growth inhibition [4] 100%
inactive: inhibition [2] -3% | inhibition [3] 1% | outcome [5] | outcome [6] | outcome [7] | outcome [8]

Cc1cc(I)ccc1Nc1nc2nonc2nc1Nc1ccc(I)cc1C
inactive: inhibition [3] -2% | outcome [5] | outcome [6] | outcome [7] | outcome [8]
active: growth inhibition [1] 96% | inhibition [2] 78% | growth inhibition [4] 100%

COc1cccc2c(NN=Cc3ccccc3Cl)cc(C)nc12
active: growth inhibition [1] 100% | growth inhibition [4] 102%
inactive: inhibition [2] 22% | inhibition [3] -2% | outcome [5] | outcome [6] | outcome [7] | outcome [8]

CC(=O)c1sc(Cc2nc3ccccc3s2)nc1C
active: growth inhibition [1] 88% | growth inhibition [4] 94%
inactive: inhibition [2] -13% | inhibition [3] 1% | outcome [5] | outcome [6] | outcome [7] | outcome [8]

COc1ccccc1N1CCN(C(C(=O)NCc2ccc3c(c2)OCO3)c2ccc(C)cc2)CC1 (stereo not drawn)
inactive: inhibition [2] 1% | inhibition [3] 2% | outcome [5] | outcome [6] | outcome [7] | outcome [8]
active: growth inhibition [1] 81% | growth inhibition [4] 85%

N[C@@H](Cc1cc(I)c(Oc2ccc(O)c(Cl)c2)c(I)c1)C(=O)O
active: growth inhibition [4] 96%
inactive: growth inhibition [1] -3% | inhibition [2] -4% | inhibition [3] -2% | outcome [5] | outcome [6] | outcome [7] | outcome [8]

COc1ccc2nccc([C@@H](O)CN3CCC(NCc4cc5ccccn5n4)CC3)c2c1
inactive: growth inhibition [1] 18% | inhibition [2] 7% | inhibition [3] -8% | outcome [5] | outcome [6] | outcome [7] | outcome [8]
active: growth inhibition [4] 99%

O=C(C=Cc1ccc(Cl)c(Cl)c1)NCCCCCN1CCCC(CCCNS(=O)(=O)c2cccc(C(F)(F)F)c2)C1 (stereo not drawn)
active: inhibition [2] 81% | growth inhibition [4] 94%
inactive: growth inhibition [1] 33% | inhibition [3] -3% | outcome [5] | outcome [6] | outcome [7] | outcome [8]
